Screens from PubChem BioAssay.
Shown are actives, neighbours in structure and some others; about 19% of the full set was active somewhere.
SW480 rereplic – induces DNA re-replication in SW480 colon adenocarcinoma cells | Potency, µM (titrated, usually from 46.1 µM), inactives show at the top dose re-replication activation, hits mostly activators | 1.8% of 340,000 active | SW480 DNA re-replication, Hoechst DNA content imaging, 48 h; note: potency is the fitted concentration of half-maximal effect; % of control where 0% means no effect; nearly all actives have a fitted effect of over 55% in size
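SW480 cells exposed to compounds for 48 hr at 37 C, 5% CO2, then Hoechst-stained 40 min. Nuclear DNA content imaged by fluorescence scanning (405 nm excitation, 500-530 nm emission); re-replication scored as increased high-intensity nuclei.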
Chronic BCR inh – blocks chronic active B-cell receptor signaling; ABC-DLBCL IkBa-CBG/CBR reporter, luminescence ratio, 4 h; Potency, µM (doses to about 46.1 µM), for inactives: top-dose activity change, negative = inhibition, usual class: inhibitors; 0.05% of 340,000 active; AID 493014; active = well fitted inhibition curve with a large enough effect in the signal ratio, with a control signal flat, not every such curve was filed as active; inconclusive = small, poorly fitted or top-dose-only effect, or effect the other way, or a change in a side signal; the % refers to the signal ratio;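 note: potency is the fitted concentration of half-maximal effect; plate controls were basal doxycycline-induced cells for no effect and cells given 10 µM MG132 for full effect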
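TMD8 human ABC-DLBCL cells with doxycycline-inducible IκBα–green luciferase fusion and unfused red luciferase, in 0.5% FBS medium; compounds up to 46 uM, 4 h at 37C. Green/red luminescence ratio, filter-overlap corrected, fitted to concentration-response curves.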
DT40 TDP1 no CPT – qHTS for Inhibitors of human tyrosyl-DNA phosphodiesterase 1 (TDP1): qHTS in cells in absence of CPT; Potency, µM (titrated, usually from 46.2 µM), for the others: top-dose activity change, negative = growth inhibition, hits mostly inhibitors; DT40 Tdp1-/- hTDP1 cells, no CPT, ATP luminescence, 48 h; AID 686978, 2013; 15% of 420,000 active; note: potency is the fitted concentration of half-maximal effect; % is set by controls: 0 for no effect and ±100 for the full control effect; nearly all actives have a fitted effect of over 55% in size
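Camptothecin absent (DMSO only). Human TDP1-complemented DT40 knockout cells, 400 cells/well, 37 °C for minimum 48 hr; ATP measured via CellTiter-Glo, 30 min dark incubation, luminescence.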
IL-1B inflam inh – inflammasome signaling inhibition, IL-1 beta readout. activity change, % at 57.5 µM. 4.7% of 360,000 active. THP-1 LPS/ATP IL-1B secretion, AlphaLISA, 16 h; hits give low values; in the data active = activity change below about -50%; inconclusive = mostly about -30% to -49%; note: % is set by controls: 0 for no effect and ±100 for the full control effect
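THP-1 cells pretreated 1 hr with compounds (up to 57.5 uM final), then stimulated with LPS (250 ng/mL final) plus ATP (1.25 mM final); secreted IL-1B measured by AlphaLISA after 16 hr, decreased signal indicating inhibition.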
MCF10A rereplic – DNA re-replication induction in MCF 10a cells; MCF 10A DNA re-replication, Hoechst nuclear intensity, 48 h; Potency, µM (highest dose often 46.1 µM), without a hit: top-dose activity, positive = re-replication, actives largely listed as activators; 2.9% of 350,000 active; AID 624296; note: potency is the fitted concentration of half-maximal effect; % of control where 0% means no effect; nearly all actives have a fitted effect of over 50% in size
TDP1 cell CPT – growth inhibition of DT40 Tdp1-/-;hTDP1 cells with camptothecin (screen for TDP1 inhibitors); 12% of 420,000 active; Potency, µM (highest dose often 46.2 µM), inactives show top-dose activity change, negative = growth inhibition, most hits filed as inhibitors; chicken DT40 Tdp1-/-;hTDP1 cells + 20 nM CPT, ATP luminescence, 48 h; AID 686979; note: potency is the fitted concentration of half-maximal effect; % is set by controls: 0 for no effect and ±100 for the full control effect; nearly all actives have a fitted effect of over 55% in size
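Cell growth measured by CellTiter-Glo luminescence after a minimum 48 h, 37 C compound exposure with 20 nM CPT in Tdp1-knockout DT40 cells stably expressing hTDP1, seeded 400/well; qHTS titration format.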
Active calls of the source: *; ? = inconclusive; . = no result shown. Unless noted, calls come from the whole dose curve; as a rule, active = well fitted curve in the direction sought with a large enough effect; inconclusive = small, poorly fitted or top-dose-only effect, or another doubt; inactive = no such curve, though single readings can be large; an effect the other way counts as inactive or inconclusive.

SMILES	SW480 rereplic	Chronic BCR inh	DT40 TDP1 no CPT	IL-1B inflam inh	MCF10A rereplic	TDP1 cell CPT
Cc1cc2cc(CN(Cc3cccs3)C(c3nnnn3C(C)(C)C)C(C)C)c3nnnn3c2cc1C (centres undefined)	-3%	-2%	9.2µM*	20	2%	15µM*
COc1ccc(-c2nnc(SCC(=O)Nc3ncc(C)s3)n2-c2ccccc2)cc1OC	16µM*	?	23µM*	8	13µM*	21µM*
COc1cccc(CNc2nc(NCC3CC3)nc3ccsc23)c1OC	.	.	15µM*	-101*	.	9.2µM*
Cc1ccc(S(=O)(=O)N2CCc3cc4c(cc3C2C)OCCCO4)cc1 (centres undefined)	0%	-3%	?	-14	?	18µM*
Cc1nn(-c2ccc(N3CCCC3)nn2)c(C)c1CCC(=O)NCc1ccc(F)cc1	.	.	-30%	.	.	-26%
COc1ccc(CCNC(=O)c2cc3c(=O)n4ccccc4nc3n(CCCN3CCOCC3)c2=N)cc1OC	?	-3%	3%	-3	19%	-20%
Cn1nc(-c2ccccc2)c2ncc(C(F)(F)F)cc21	3%	8%	-3%	28	25%	7%
CN(CCO)c1nc(-c2cccs2)nc2ccccc12	.	.	?	.	.	18µM*
Cc1ccc(C)c(Cn2c3ccccc3c3cnn(CC(=O)NCc4ccccc4)c(=O)c32)c1	.	.	21µM*	.	.	23µM*
Cc1cccc(C)c1NC(=O)C(c1ccnc2ccccc12)N1CCN(CCN(C)C)CC1 (centres undefined)	.	.	5.2µM*	39	.	4.6µM*
CC(=O)N1c2ccc(S(=O)(=O)NCC3CCC(C(=O)NCc4ccc(C)cc4)CC3)cc2CC1C (centres undefined)	?	3%	15µM*	1	-5%	21µM*
O=C(CSc1nnc(-c2ccc(Cl)cc2)n1Cc1ccco1)c1cccs1	-16%	0%	21µM*	-6	?	?
Cc1c(CCNC(=O)C(C)(C)C)sc2nc(-c3ccc(F)cc3)nn12	.	?	26µM*	.	.	?
CCOc1ccc2[nH]c(SCC(=O)OC)c([N+](=O)[O-])c2c1	9%	1%	4.6µM*	21	?	6.5µM*
CCc1ccc(-c2cc(C)no2)cc1S(=O)(=O)Nc1cc(C)ccn1	2%	0%	7%	-9	-2%	-24%
O=S1(=O)CCN(C2CC2)CC1	.	.	49%	30	.	-3%
Cn1c(-c2c(N)n(C3CCCC3)c3nc4ccccc4nc23)nc2ccccc21	12µM*	2%	?	-6	5.2µM*	?
Cn1cnc([N+](=O)[O-])c1S(=O)(=O)Nc1ccccc1	?	.	15µM*	-97*	?	16µM*
O=C(CSCc1ccccc1Br)N/N=C/c1ccc(OCC(=O)N2CCCCC2)cc1	.	-11%	2.9µM*	0	1%	-7%
COc1ccc(OC)c(NC(=O)C2(C)CCN2CCOc2ccccc2)c1 (centres undefined)	.	.	?	5	.	23µM*
COc1ccc(NC(=O)C2CCN(S(=O)(=O)c3c(C)noc3C)CC2)cc1	2%	1%	3%	28	13%	-26%
CCOC(=O)c1cc(-c2ccc(OC)cc2)n(CCC(=O)NCc2ccccc2OC)c1C	.	?	?	.	.	26µM*
CC(C)(C)c1ccc(C(O)c2ncc(-c3ccc(F)cc3)[nH]2)cc1 (centres undefined)	.	.	-40%	-67*	.	?
COc1ccc(N(CC(=O)Nc2cc(C)ccc2C)S(=O)(=O)c2ccccc2[N+](=O)[O-])c(OC)c1	18%	2%	12µM*	0	7%	?
Cc1ccc(-n2cnc3cc(C(=O)NC4CCCCCC4)ccc32)c(C)c1	.	?	16µM*	.	.	?
SMILES	SW480 rereplic	Chronic BCR inh	DT40 TDP1 no CPT	IL-1B inflam inh	MCF10A rereplic	TDP1 cell CPT
COC(=O)c1ccc(NC(=O)CCC(=O)c2ccc(F)cc2)cc1	-18%	?	4%	-14	0%	-13%
CCc1ccc(-n2nc(C)c3c(C)cc(=O)n(CC(=O)Nc4ccccc4C(=O)OC)c32)cc1	.	.	-4%	.	.	-15%
CCN1CCN(CCNC(=O)CCCn2nc(C)c3c(C)n(-c4ccc(C)cc4)nc3c2=O)CC1	2%	2%	?	10	4%	-11%
O=C(N/N=C/c1ccc([N+](=O)[O-])s1)c1ccccc1	-1%	?	4.1µM*	?	1%	4.6µM*
O=C(CCSc1nnc2ccc3ccccc3n12)Nc1ccc(F)cc1	11%	-26%	?	-1	?	?
CN(C)CCNC(NC(=O)c1cccs1)C(Cl)(Cl)Cl (centres undefined)	-3%	-6%	13%	13	-1%	-3%
COc1ccccc1N1CCN(C(=O)CN(C)S(=O)(=O)c2ccc(C)cc2)CC1	.	.	?	3	.	?
C[n+]1c(/C=C/c2ccnc3ccccc23)cc(/C=C/c2ccnc3ccccc23)c2ccccc21	.	.	2.5µM*	.	.	5µM*
CCc1ccc2oc(C(=O)Nc3nc(-c4ccccc4)ns3)c(C)c2c1	.	.	-21%	.	.	-20%
O=c1c(-c2ccco2)nc2ccccc2n1C(c1ccccc1)c1nc2ccccc2[nH]1 (centres undefined)	.	.	23µM*	-8	.	16µM*
O=C(NC1CCCC1)c1ccc2c(c1)N(Cc1ccccc1F)C(=O)c1ccccc1S2	.	-1%	15µM*	.	.	?
CCCOc1ccc(N2C(=O)CC(NCC#N)C2=O)cc1 (centres undefined)	-2%	?	-11%	-1	-10%	4%
COC(=O)CN1C(=O)C2(C(C#N)=C(N)Oc3c2c(C)nn3-c2ccccc2)c2ccccc21 (centres undefined)	?	11%	21µM*	-10	?	?
CCCCn1cnc2c(oc3nc4c(cc32)CCCC4)c1=O	?	-3%	-30%	-60*	-6%	-19%
CCCCC(=O)NCCc1c(Cc2ccccc2)[nH]c2ccccc12	.	.	18µM*	.	.	?
O=C(C1=NOC(CNc2ncc(C(F)(F)F)cc2Cl)C1)N1CCOCC1 (centres undefined)	-1%	-3%	-9%	22	0%	0.46µM*
CC1CCCC(NC(=O)C2COc3ccccc3O2)C1C (centres undefined)	-7%	?	?	-1	12%	-20%
